# According to the supplement of paper PMC8728848:
# Many of the other results were omitted from the sample, so the strongest signals are more common in it than they were.
# Tests used:
# Experiment in all cases: glycan array binding signal (z-score within array); higher = stronger binding
# Details in all cases: glycan notation: IUPAC condensed, linker removed
# Fuc(a1-2)Gal = molecular target: Fuc(a1-2)Gal
# In short: (§1)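 Glycan array binding is given as a within-array Z-score, which can be read as non-binding when negative. The arrays, 3228 of them, came from the Consortium for Functional Glycomics database and were retained only where the protein sequence was available. Z-scores were averaged across arrays of the same protein sequence at different concentrations or buffers and across linkers.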
# [1] = molecular target: Fuc(a1-2)Gal(b1-3)GlcNAc(b1-2)Man(a1-3)[Fuc(a1-2)Gal(b1-3)GlcNAc(b1-2)Man(a1-6)]Man(b1-4)GlcNAc(b1-4)GlcNAc
# In short: as §1
# [2] = molecular target: Fuc(a1-2)Gal(b1-3)[Fuc(a1-4)]GlcNAc(b1-3)[Gal(b1-4)GlcNAc(b1-6)]Gal(b1-4)Glc
# In short: as §1
# [3] = molecular target: Fuc(a1-2)Gal(b1-4)GlcNAc(b1-3)Gal(b1-4)GlcNAc(b1-2)Man(a1-3)[Fuc(a1-2)Gal(b1-4)GlcNAc(b1-3)Gal(b1-4)GlcNAc(b1-2)Man(a1-6)]Man(b1-4)GlcNAc(b1-4)GlcNAc
# In short: as §1
# Fuc(a1-2)Gal6S(b1-4)Glc = molecular target: Fuc(a1-2)Gal6S(b1-4)Glc
# In short: as §1
# [4] = molecular target: Fuc(a1-2)[GalNAc(a1-3)]Gal(b1-4)GlcNAc(b1-3)Gal(b1-4)GlcNAc(b1-3)Gal(b1-4)GlcNAc
# In short: as §1
# [5] = molecular target: Fuc(a1-3)[Gal(b1-4)]GlcNAc
# In short: as §1
# [6] = molecular target: Fuc(a1-3)[Gal(b1-4)]GlcNAc(b1-2)Man(a1-3)[Fuc(a1-3)[Gal(b1-4)]GlcNAc(b1-2)Man(a1-6)]Man(b1-4)GlcNAc(b1-4)[Fuc(a1-6)]GlcNAc
# In short: as §1
# Fuc(a1-4)GlcNAc = molecular target: Fuc(a1-4)GlcNAc
# In short: as §1
# [7] = molecular target: Gal(a1-3)Gal(b1-4)GlcNAc(b1-2)Man
# In short: as §1
# [8] = molecular target: Gal(a1-3)Gal(b1-4)[Fuc(a1-3)]GlcNAc(b1-2)Man(a1-3)[Gal(a1-3)Gal(b1-4)[Fuc(a1-3)]GlcNAc(b1-2)Man(a1-6)]Man(b1-4)GlcNAc(b1-4)GlcNAc
# In short: as §1
# [9] = molecular target: Gal(b1-3)GlcNAc(b1-3)Gal(b1-4)GlcNAc(b1-3)Gal(b1-4)GlcNAc(b1-2)[Gal(b1-3)GlcNAc(b1-3)Gal(b1-4)GlcNAc(b1-3)Gal(b1-4)GlcNAc(b1-6)]Man(a1-6)[Gal(b1-3)GlcNAc(b1-3)Gal(b1-4)GlcNAc(b1-3)Gal(b1-4)GlcNAc(b1-2)Man(a1-3)]Man(b1-4)GlcNAc(b1-4)[Fuc(a1-6)]GlcNAc
# In short: as §1
# [10] = molecular target: Gal(b1-4)GlcNAc(b1-3)Gal(b1-4)GlcNAc(b1-2)Man(a1-3)[Gal(b1-4)GlcNAc(b1-3)Gal(b1-4)GlcNAc(b1-2)Man(a1-6)]Man(b1-4)GlcNAc(b1-4)GlcNAc
# In short: as §1
# [11] = molecular target: Gal(b1-4)GlcNAc(b1-3)Gal(b1-4)GlcNAc(b1-3)Gal(b1-4)GlcNAc(b1-2)Man(a1-3)[Gal(b1-4)GlcNAc(b1-3)Gal(b1-4)GlcNAc(b1-3)Gal(b1-4)GlcNAc(b1-2)Man(a1-6)]Man(b1-4)GlcNAc(b1-4)GlcNAc
# In short: as §1
# [12] = molecular target: Gal(b1-4)GlcNAc(b1-3)Gal(b1-4)GlcNAc(b1-3)Gal(b1-4)GlcNAc(b1-3)Gal(b1-4)GlcNAc(b1-3)Gal(b1-4)GlcNAc(b1-2)Man(a1-3)[Gal(b1-4)GlcNAc(b1-3)Gal(b1-4)GlcNAc(b1-3)Gal(b1-4)GlcNAc(b1-3)Gal(b1-4)GlcNAc(b1-3)Gal(b1-4)GlcNAc(b1-2)Man(a1-6)]Man(b1-4)GlcNAc(b1-4)GlcNAc
# In short: as §1
# [13] = molecular target: Gal(b1-4)GlcNAc(b1-3)Gal(b1-4)GlcNAc(b1-3)Gal(b1-4)GlcNAc(b1-3)Gal(b1-4)GlcNAc(b1-3)Gal(b1-4)GlcNAc(b1-2)Man(a1-3)[Gal(b1-4)GlcNAc(b1-3)Gal(b1-4)GlcNAc(b1-3)Gal(b1-4)GlcNAc(b1-3)Gal(b1-4)GlcNAc(b1-3)Gal(b1-4)GlcNAc(b1-2)Man(a1-6)]Man(b1-4)GlcNAc(b1-4)[Fuc(a1-6)]GlcNAc
# In short: as §1
# [14] = molecular target: Gal(b1-4)GlcNAc(b1-3)Gal(b1-4)GlcNAc(b1-3)Gal(b1-4)GlcNAc(b1-3)Gal(b1-4)GlcNAc(b1-3)Gal(b1-4)GlcNAc(b1-2)[Gal(b1-4)GlcNAc(b1-3)Gal(b1-4)GlcNAc(b1-3)Gal(b1-4)GlcNAc(b1-3)Gal(b1-4)GlcNAc(b1-3)Gal(b1-4)GlcNAc(b1-6)]Man(a1-6)[Gal(b1-4)GlcNAc(b1-3)Gal(b1-4)GlcNAc(b1-3)Gal(b1-4)GlcNAc(b1-3)Gal(b1-4)GlcNAc(b1-3)Gal(b1-4)GlcNAc(b1-2)Man(a1-3)]Man(b1-4)GlcNAc(b1-4)[Fuc(a1-6)]GlcNAc
# In short: as §1
# [15] = molecular target: Gal(b1-4)GlcNAc(b1-3)Gal(b1-4)GlcNAc(b1-3)Gal(b1-4)GlcNAc(b1-3)Gal(b1-4)GlcNAc(b1-3)Gal(b1-4)GlcNAc(b1-3)Gal(b1-4)GlcNAc(b1-2)Man(a1-3)[Gal(b1-4)GlcNAc(b1-3)Gal(b1-4)GlcNAc(b1-3)Gal(b1-4)GlcNAc(b1-3)Gal(b1-4)GlcNAc(b1-3)Gal(b1-4)GlcNAc(b1-3)Gal(b1-4)GlcNAc(b1-2)Man(a1-6)]Man(b1-4)GlcNAc(b1-4)GlcNAc
# In short: as §1
# [16] = molecular target: Gal(b1-4)GlcNAc(b1-6)GalNAc
# In short: as §1
# Gal3S(b1-4)Glc = molecular target: Gal3S(b1-4)Glc
# In short: as §1
# Gal3S(b1-4)Glc6S = molecular target: Gal3S(b1-4)Glc6S
# In short: as §1
# [17] = molecular target: Gal3S(b1-4)[Fuc(a1-3)]Glc6S
# In short: as §1
# Gal6S(b1-4)GlcNAc6S = molecular target: Gal6S(b1-4)GlcNAc6S
# In short: as §1
# [18] = molecular target: GalNAc3S(b1-4)[Fuc(a1-3)]GlcNAc
# In short: as §1
# [19] = molecular target: GlcNAc(a1-4)Gal(b1-3)GlcNAc
# In short: as §1
binder,measurement,setting,value
SP15308C-bot-338-23-338 (Bacteroides ovatus) (protein) DEWTDEQFKQLISFKTQPGGWGVTDVHVRYANSAKYTYNLPVLVSGSTDNTDDRLVSFSLRDDTLDILNFEKFGNRPELYFRELPQKYYSFPKELTIPAGQSHALLPIEFSLDGLDDSQKWALPLKVCEDANGTYAVNPRKYYRTAVLRPILFNEFSGRFSGSSLLGTMAGESDIKFSSTEIKLNVVTDSIVFFYAGQRTEDYEDRINYKVFLQFTGDKVDSKKDLYKMKIWAENEKLKFNSYSTPTYKVSSEMDATKTYLKHTYIVISDIDFDFVDYTSVPNYEIEYNMKGGLSVSRDLDTRKPDEDQGSDSKWW,glycan array binding signal (z-score),Fuc(a1-2)Gal,-0.164
same,glycan array binding signal (z-score),[1],2.27
same,glycan array binding signal (z-score),[2],-0.476
same,glycan array binding signal (z-score),[3],0.228
same,glycan array binding signal (z-score),Fuc(a1-2)Gal6S(b1-4)Glc,0.374
same,glycan array binding signal (z-score),[4],-0.548
same,glycan array binding signal (z-score),[5],-0.26
same,glycan array binding signal (z-score),[6],2.11
same,glycan array binding signal (z-score),Fuc(a1-4)GlcNAc,2.58
same,glycan array binding signal (z-score),[7],-0.133
same,glycan array binding signal (z-score),[8],1.61
same,glycan array binding signal (z-score),[9],3.59
same,glycan array binding signal (z-score),[10],1.12
same,glycan array binding signal (z-score),[11],4.37
same,glycan array binding signal (z-score),[12],2.06
same,glycan array binding signal (z-score),[13],2.46
same,glycan array binding signal (z-score),[14],6.22
same,glycan array binding signal (z-score),[15],0.957
same,glycan array binding signal (z-score),[16],-0.147
same,glycan array binding signal (z-score),Gal3S(b1-4)Glc,-0.591
same,glycan array binding signal (z-score),Gal3S(b1-4)Glc6S,-0.188
same,glycan array binding signal (z-score),[17],0.68
same,glycan array binding signal (z-score),Gal6S(b1-4)GlcNAc6S,-0.622
same,glycan array binding signal (z-score),[18],-0.053
same,glycan array binding signal (z-score),[19],0.674
